In PubChem BioAssay (NCATS):
Results filed as inconclusive are left out. Calls of active or inactive are those of the source. Unless noted, the call rests on the fitted dose curve; in most records, active means well fitted curve in the direction sought with a large enough effect; inconclusive means small, poorly fitted or top-dose-only effect, or another doubt; inactive means no such curve, though single readings can be large; an effect the other way counts as inactive or inconclusive.

Experiments:
[1] = AP1 Signaling Pathway (AID 357; active means well fitted curve in either direction with a large enough effect, not every such curve was filed as active; further: on the % scale 0 is the no-effect control and ±100 the full control effect)
Procedure, shortened: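 AP-1-bla ME-180 cells with beta-lactamase reporter under AP-1 response element, stimulated with EC50 EGF; compounds titrated, 5 hours at 37 degrees Celsius. CCF4 read at 460/530 nm ratio; positive and negative modulators judged by AC50.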

[2] = biological target: Cytochrome P450 1A2 (Homo sapiens) (UniProt P05177); test: p450-cyp1a2 (AID 410; calls by dose curve;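 further: -100% = full effect of reference inhibitor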)
Procedure, shortened: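 Luminescent readout of luciferin formed from Luciferin-ME by human CYP1A2; data normalized against complete inhibition by 57 uM furafylline. Enzyme 20nM, substrate 100uM at Km, 100mM KPO4 buffer, 60 min reaction at room temperature.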

[3] = NFAT Signaling Pathway (AID 444; active means well fitted curve in either direction with a large enough effect, not every such curve was filed as active;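 further: carbachol stimulus at about its EC50 of 1 µM final; on the % scale 0 is the no-effect control and ±100 the full control effect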); conditions: Jurkat NFAT-bla M1, carbachol, beta-lactamase ratio, 5 h; at 38 µM (top of the series)
Procedure, shortened: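 Jurkat cells with NFAT-driven β-lactamase reporter and co-expressed M1 receptor, stimulated with carbachol (final 1 uM, ~EC50), compound titration, 5 h at 37 °C. CCF4 loaded 1 h at RT; 460/530 nm ratio gave %activity and AC50.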

[4] = Stat Signaling Pathway (AID 446; active means well fitted curve in either direction with a large enough effect, not every such curve was filed as active;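 further: ME-180 cervical cancer cells given 40 pM IL-6 alongside compound; SIE-controlled beta-lactamase reporter measured as 460/530 nm FRET emission ratio; on the % scale 0 is the no-effect control and ±100 the full control effect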)
Procedure, shortened: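 ME-180 cells carrying a SIE-driven beta-lactamase reporter are stimulated with 40 pM IL-6 for 5 h at 37C in the presence of compound. The 460/530 nm FRET substrate ratio is read after 2.5 h at RT. Data are normalised to 300 pM IL-6 and to 125 nM JAK inhibitor controls.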

[5] = biological target: Glucocorticoid receptor (Homo sapiens) (UniProt P04150); test: GR-EFC Redistribution (AID 451; calls by dose curve; further: potency means the concentration at half of the fitted maximal effect); conditions: CHO-K1 GR-EFC translocation, beta-gal luminescence, 2 h
Sequence of Glucocorticoid receptor (Homo sapiens) (P04150 whole entry, looked up, the tested form may be a part): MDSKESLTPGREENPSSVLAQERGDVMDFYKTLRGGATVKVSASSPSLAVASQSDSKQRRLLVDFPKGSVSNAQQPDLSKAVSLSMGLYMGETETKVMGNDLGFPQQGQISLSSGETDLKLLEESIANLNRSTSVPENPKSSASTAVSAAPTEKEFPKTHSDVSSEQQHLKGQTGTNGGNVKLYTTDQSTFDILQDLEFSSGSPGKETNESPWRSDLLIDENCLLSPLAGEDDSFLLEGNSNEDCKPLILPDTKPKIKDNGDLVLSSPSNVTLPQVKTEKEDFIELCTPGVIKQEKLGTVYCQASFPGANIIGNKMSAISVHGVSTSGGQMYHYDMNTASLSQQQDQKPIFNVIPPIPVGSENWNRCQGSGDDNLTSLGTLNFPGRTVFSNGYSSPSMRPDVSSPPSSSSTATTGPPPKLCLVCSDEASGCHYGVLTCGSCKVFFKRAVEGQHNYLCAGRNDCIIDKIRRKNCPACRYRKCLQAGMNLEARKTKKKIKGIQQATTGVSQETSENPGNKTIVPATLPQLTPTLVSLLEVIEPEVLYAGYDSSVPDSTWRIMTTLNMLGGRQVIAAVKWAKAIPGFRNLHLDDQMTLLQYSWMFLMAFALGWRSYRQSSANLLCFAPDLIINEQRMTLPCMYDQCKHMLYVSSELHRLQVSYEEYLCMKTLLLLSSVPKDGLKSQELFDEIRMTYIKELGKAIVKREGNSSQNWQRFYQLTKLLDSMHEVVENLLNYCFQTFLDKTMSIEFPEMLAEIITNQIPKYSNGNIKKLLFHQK
Procedure, shortened: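 CHO-K1 cells expressing nuclear EA and GR-ED fragments of b-gal; compounds titrated up to 46 uM final, 2 h at 37 C. GR nuclear translocation read as complemented b-gal luminescence after 1 h RT detection.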

[6] = biological target: Mitogen-activated protein kinase 10 (Mus musculus) (UniProt Q61831); test: JNK3 AlphaScreen Assay (AID 530; active means well fitted curve in either direction with a large enough effect, not every such curve was filed as active;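 further: kinase came from lysate of stimulated human HepG2 cells; signal reports phosphorylation of biotinylated GST-cJun 1-79 at Ser73 with 10 µM ATP; on the % scale 0 is the no-effect control and ±100 the full control effect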)
Procedure, shortened: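 Pre-activated (IL-1β/TNFα) JNK3 in HepG2 lysates phosphorylates biotin-GST-cJun(1-79), 10 uM ATP; anti-phospho-cJun(Ser73) AlphaScreen read at room temperature, pH 7.6 Tris buffer. Compounds pre-incubated 15 min as titrations.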

[7] = biological target: 3',5'-cyclic-AMP phosphodiesterase 4B (Homo sapiens) (UniProt Q07343); test: qHTS Assay for Inhibitors of PDE-IV (AID 607; active means well fitted activation curve with a large enough effect in the main read-out, with a control signal flat, not every such curve was filed as active; further: % of control where 0% means no effect)
Sequence of 3',5'-cyclic-AMP phosphodiesterase 4B (Homo sapiens) (Q07343 whole entry, looked up): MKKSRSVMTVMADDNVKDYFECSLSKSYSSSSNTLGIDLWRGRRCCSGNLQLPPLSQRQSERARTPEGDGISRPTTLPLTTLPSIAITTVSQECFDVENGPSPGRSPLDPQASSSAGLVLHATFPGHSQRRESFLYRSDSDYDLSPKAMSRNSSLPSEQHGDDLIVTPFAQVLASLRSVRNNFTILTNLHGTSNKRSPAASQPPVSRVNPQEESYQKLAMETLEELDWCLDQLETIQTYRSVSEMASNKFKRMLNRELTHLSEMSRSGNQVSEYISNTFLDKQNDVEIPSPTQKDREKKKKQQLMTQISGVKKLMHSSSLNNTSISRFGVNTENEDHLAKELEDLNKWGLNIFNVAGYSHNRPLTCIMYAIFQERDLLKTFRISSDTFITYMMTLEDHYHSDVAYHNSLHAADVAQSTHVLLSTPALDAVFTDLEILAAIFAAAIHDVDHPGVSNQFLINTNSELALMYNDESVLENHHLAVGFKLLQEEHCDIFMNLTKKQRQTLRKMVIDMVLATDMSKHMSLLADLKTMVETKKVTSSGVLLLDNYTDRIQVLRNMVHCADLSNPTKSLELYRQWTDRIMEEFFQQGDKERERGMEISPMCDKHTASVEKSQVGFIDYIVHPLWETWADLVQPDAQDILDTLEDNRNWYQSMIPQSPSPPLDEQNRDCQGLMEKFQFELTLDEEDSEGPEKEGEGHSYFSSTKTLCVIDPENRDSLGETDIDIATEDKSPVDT
Procedure, shortened: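 HEK293 ACTOne cells with CNG channel (1000/well), endogenous PDE4; membrane potential dye, compounds up to 22.9 uM final. Fluorescence Ex 535/Em 590; RO 20-1724 (100 uM final) as reference.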

[8] = biological target: Guanine nucleotide-binding protein G(i) subunit alpha-1 (Homo sapiens) (UniProt P63096); test: qHTS Assay for Inhibitors of RGS12 GoLoco Motif Activity (Green Fluorophore) (AID 879);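 further: 0% = labeled peptide with Gαi1 and full inhibition = labeled peptide alone without protein; negative values mean loss of peptide binding seen as reduced polarization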
Sequence of Guanine nucleotide-binding protein G(i) subunit alpha-1 (Homo sapiens) (P63096 whole entry, looked up): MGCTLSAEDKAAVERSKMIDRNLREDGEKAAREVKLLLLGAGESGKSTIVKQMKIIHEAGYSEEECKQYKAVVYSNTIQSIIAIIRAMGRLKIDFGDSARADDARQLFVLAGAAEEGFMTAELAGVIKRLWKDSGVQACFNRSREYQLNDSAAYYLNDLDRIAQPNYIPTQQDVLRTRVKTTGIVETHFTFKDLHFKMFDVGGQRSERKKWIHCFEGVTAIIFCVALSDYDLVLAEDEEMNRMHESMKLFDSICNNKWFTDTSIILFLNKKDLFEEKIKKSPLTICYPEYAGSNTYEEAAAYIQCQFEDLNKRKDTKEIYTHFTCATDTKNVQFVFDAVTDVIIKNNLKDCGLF
Procedure, shortened: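 Fluorescence polarization assay: 50 nM Gαi1 with 10 nM FITC-labeled RGS12 GoLoco peptide in 10 mM Tris pH 7.5, 150 mM NaCl, 0.1 mM GDP, 0.05% NP40, 10 min at room temperature with compound.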

[9] = biological target: Cytochrome P450 3A4 (Homo sapiens) (UniProt P08684); test: qHTS Assay for Activators of Cytochrome P450 3A4 (AID 885); further: nearly all actives have a fitted effect of over 65% in size
Sequence of Cytochrome P450 3A4 (Homo sapiens) (P08684 whole entry, looked up): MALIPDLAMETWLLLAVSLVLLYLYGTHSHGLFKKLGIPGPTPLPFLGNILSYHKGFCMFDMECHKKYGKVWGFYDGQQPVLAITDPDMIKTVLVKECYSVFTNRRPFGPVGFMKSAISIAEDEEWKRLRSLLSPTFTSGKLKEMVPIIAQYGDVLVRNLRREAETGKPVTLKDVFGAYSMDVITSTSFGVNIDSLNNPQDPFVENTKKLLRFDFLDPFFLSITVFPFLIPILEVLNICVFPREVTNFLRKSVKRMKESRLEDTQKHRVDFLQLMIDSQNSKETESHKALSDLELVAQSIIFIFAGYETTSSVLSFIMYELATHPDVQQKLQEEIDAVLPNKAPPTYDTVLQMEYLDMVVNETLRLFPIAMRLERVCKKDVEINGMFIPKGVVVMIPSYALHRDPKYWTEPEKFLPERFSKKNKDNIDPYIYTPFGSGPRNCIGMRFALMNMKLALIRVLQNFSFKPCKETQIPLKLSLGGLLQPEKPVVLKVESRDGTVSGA
Procedure, shortened: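 Human CYP3A4 (20 nM) with Luciferin-PPXE at 25 uM (its KM) in 200 mM KPO4; 10 min compound preincubation, then NADPH regeneration and 60 min reaction at RT. Luciferin read by luminescence; normalized to 57 uM ketoconazole full inhibition.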

[10] = biological target: Muscarinic acetylcholine receptor M1 (Rattus norvegicus) (UniProt P08482); test: qHTS Assay for Antagonists of Acetylcholine Muscarinic M1 Receptor: Kinetic Measurement of Intracellular Calcium Response (AID 943);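 further: Fluo-4 calcium signal as peak divided by basal fluorescence over 4 min; nearly all actives have a fitted effect of over 75% in size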
Sequence of Muscarinic acetylcholine receptor M1 (Rattus norvegicus) (P08482 whole entry, looked up): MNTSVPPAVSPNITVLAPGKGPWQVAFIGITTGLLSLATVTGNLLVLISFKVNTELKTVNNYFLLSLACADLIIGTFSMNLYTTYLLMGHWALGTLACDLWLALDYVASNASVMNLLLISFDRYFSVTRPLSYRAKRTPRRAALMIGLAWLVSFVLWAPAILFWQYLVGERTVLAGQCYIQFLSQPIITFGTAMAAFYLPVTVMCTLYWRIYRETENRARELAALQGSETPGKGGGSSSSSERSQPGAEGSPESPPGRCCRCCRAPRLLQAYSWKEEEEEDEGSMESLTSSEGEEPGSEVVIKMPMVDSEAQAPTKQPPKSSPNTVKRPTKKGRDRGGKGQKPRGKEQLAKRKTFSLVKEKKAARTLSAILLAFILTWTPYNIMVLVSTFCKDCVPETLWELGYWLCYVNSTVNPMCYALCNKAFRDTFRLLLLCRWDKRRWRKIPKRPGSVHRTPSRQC
Procedure, shortened: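 Rat M1-CHO cells, 2000/well, overnight → Fluo-4 no-wash dye with probenecid, 1 h 37C → compound 10 min, room temp → basal read 6 s → carbachol EC80 (100 nM) → 4 min kinetic read; peak/basal.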

[11] = biological target: Muscarinic acetylcholine receptor M1 (Rattus norvegicus) (UniProt P08482); test: qHTS Assay for Antagonists of Acetylcholine Muscarinic M1 Receptor: Measurement of IP-One Response (AID 944); further: nearly all actives have a fitted effect of over 75% in size
Procedure, shortened: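 M1-CHO (rat), 2000 cells/well, overnight recovery; cpd 10 min; carbachol EC80 (200 nM), 30 min, HEPES buffer + 50 mM LiCl pH 7.4; IP-One HTRF, Ex 337, Em 620/665 nm.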

[12] = biological target: Pyruvate kinase (Leishmania mexicana) (UniProt Q27686); test: qHTS Validation Assay for Inhibitors of Leishmania Mexicana Pyruvate Kinase (AID 945);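 further: 0% = DMSO only neutral control wells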
Sequence of Pyruvate kinase (Leishmania mexicana) (Q27686 2-499 E452W): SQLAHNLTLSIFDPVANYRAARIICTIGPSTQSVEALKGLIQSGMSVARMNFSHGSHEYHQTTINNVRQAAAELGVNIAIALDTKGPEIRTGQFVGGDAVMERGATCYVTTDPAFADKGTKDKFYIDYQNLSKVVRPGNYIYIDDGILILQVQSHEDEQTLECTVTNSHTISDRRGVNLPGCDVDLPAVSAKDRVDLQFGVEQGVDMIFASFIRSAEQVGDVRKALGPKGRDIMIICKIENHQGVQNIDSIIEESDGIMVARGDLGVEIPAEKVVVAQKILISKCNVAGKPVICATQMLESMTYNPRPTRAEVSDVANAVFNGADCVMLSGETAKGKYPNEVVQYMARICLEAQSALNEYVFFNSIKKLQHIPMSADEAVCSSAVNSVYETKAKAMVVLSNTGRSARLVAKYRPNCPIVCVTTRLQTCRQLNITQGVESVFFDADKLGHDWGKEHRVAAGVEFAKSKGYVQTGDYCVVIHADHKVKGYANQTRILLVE
Procedure, shortened: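 qHTS eight-point titrations against 0.2 nM LmPYK (E451W) in imidazole buffer pH 7.2 with 0.5 mM PEP, 0.1 mM ADP; 1 h, room temperature. Readout: PKLight luminescence, normalized to neutral DMSO wells.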

[13] = biological target: Alpha-galactosidase (Coffea arabica) (UniProt Q42656); test: Counterscreen for Glucocerebrosidase Inhibitors: qHTS Assay for Coffee Bean alpha-Galactosidase at pH 4.5 (AID 957);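 further: plate controls were enzyme alone for no effect and no enzyme for full effect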
Sequence of Alpha-galactosidase (Coffea arabica) (Q42656 whole entry, looked up): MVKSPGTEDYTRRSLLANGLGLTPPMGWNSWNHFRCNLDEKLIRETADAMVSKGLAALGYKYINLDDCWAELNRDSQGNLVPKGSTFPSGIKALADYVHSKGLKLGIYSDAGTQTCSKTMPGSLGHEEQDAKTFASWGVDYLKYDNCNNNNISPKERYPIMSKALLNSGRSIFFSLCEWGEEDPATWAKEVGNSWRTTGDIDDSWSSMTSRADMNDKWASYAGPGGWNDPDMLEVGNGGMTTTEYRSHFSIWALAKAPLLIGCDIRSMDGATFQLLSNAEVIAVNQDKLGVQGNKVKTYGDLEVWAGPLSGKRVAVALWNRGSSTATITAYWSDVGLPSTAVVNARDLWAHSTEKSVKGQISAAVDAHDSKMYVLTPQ
Procedure, shortened: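 Coffee bean alpha-galactosidase 2 nM, substrate 4-MU-alpha-Gal 80 uM, pH 4.5 citrate/Tween-20, 20 min RT. Cpd titration 0.7 nM–77 uM. Stop pH 10, fluorescence 365/440 nm; Hill-equation AC50.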

[14] = biological target: Alpha-galactosidase A (Homo sapiens) (UniProt P06280); test: Counterscreen for Glucocerebrosidase Inhibitors: qHTS Assay for Human alpha-Galactosidase at pH 4.5 (AID 992); further: 0% is about no effect
Sequence of Alpha-galactosidase A (Homo sapiens) (P06280 whole entry, looked up): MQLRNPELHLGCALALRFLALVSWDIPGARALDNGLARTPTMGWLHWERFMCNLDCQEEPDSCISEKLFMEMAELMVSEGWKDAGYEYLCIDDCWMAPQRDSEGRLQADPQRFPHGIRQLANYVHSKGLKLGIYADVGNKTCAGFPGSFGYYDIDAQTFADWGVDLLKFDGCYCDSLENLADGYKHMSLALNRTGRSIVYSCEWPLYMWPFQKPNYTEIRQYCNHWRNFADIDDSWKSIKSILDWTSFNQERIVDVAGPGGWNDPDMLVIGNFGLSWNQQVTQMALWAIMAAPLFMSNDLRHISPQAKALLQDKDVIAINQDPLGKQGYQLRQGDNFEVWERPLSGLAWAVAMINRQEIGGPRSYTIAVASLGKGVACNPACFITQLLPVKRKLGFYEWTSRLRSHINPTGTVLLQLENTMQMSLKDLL
Procedure, shortened: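 Human enzyme (2 nM) with 80 uM 4-methylumbelliferyl alpha-D-galactopyranoside in 50 mM citric acid, 0.005% Tween-20, pH 4.5, 20 min at room temperature. Compounds 0.7 nM–77 uM; fluorescence Ex 365/Em 440 after pH 10 stop; AC50 from Hill fits.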

[15] = biological target: alpha-glucosidase (Oryza sativa, rice) (UniProt Q653V4); test: Counterscreen for Glucocerebrosidase Inhibitors: qHTS Assay for Rice alpha-Glucosidase at pH 5.0 (AID 997);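 further: 0% = full activity with enzyme and -100% = basal without enzyme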
Procedure, shortened: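 Rice alpha-glucosidase (4 nM final) with 400 uM 4-methylumbelliferyl-alpha-D-glucopyranoside in citrate buffer pH 5.0, 20 min at room temperature, stopped at pH 10; fluorescence 365/440 nm, compounds 0.7 nM–77 uM, AC50 from Hill fits.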

[16] = biological target: Alpha-galactosidase (Coffea arabica) (UniProt Q42656); test: Counterscreen for Glucocerebrosidase Inhibitors: qHTS Assay for Coffee Bean alpha-Galactosidase at pH 5.9 (AID 998);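 further: plate controls were uninhibited enzyme for no effect and no-enzyme basal signal for full effect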
Procedure, shortened: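 Green coffee bean enzyme (2 nM) with 4-methylumbelliferyl alpha-D-galactopyranoside (80 uM) in 50 mM citric acid, 0.005% Tween-20, pH 5.9, 20 min at room temperature; compounds 0.7 nM–77 uM. Stopped at pH 10, fluorescence Ex365/Em440; Hill-fit AC50.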

[17] = biological target: DNA dC->dU-editing enzyme APOBEC-3G (Homo sapiens) (UniProt Q9HC16); test: qHTS for inhibitors of Vif-A3G interactions: Validation (AID 588379); further: 0% is about no effect
Sequence of DNA dC->dU-editing enzyme APOBEC-3G (Homo sapiens) (Q9HC16 whole entry, looked up): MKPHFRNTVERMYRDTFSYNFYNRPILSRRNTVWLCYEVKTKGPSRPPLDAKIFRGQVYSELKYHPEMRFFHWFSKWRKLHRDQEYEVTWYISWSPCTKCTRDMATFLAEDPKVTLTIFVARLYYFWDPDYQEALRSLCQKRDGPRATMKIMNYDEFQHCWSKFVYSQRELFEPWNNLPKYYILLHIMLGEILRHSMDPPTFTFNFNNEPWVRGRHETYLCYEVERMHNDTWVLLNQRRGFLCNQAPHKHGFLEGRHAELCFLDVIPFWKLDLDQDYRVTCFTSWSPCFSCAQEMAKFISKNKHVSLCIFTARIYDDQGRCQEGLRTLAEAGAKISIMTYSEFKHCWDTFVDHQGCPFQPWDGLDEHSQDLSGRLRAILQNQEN
Procedure, shortened: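 HeLa cells stably expressing Vif and A3G-eYFP, 700 cells/well, incubated overnight at 37 deg C, then exposed to compound overnight at 37 deg C. Inhibition of Vif-mediated degradation read as increased yellow fluorescence (Ex 488/Em 500-530) by laser-scanning cytometry.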

[18] = biological target: Furin (Homo sapiens) (UniProt P09958); test: Furin counterscreen qHTS for Zika virus inhibitors (AID 1347149);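 further: purified recombinant full-length human furin enzyme at 5 nM; fluorescence gain from furin cutting a BOC-RVRR-AMC peptide substrate over 15 min; top concentration of the series differs between compounds; plate controls were no-inhibitor control for no effect and no-enzyme control for full effect; nearly all actives have a fitted effect of over 70% in size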
Procedure, shortened: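 Fluorogenic cleavage of BOC-RVRR-AMC (2 microM final, Km ~15 µM) was monitored (ex 340, em 450 nm) at 37C after 15 min RT preincubation of 5 nM furin with compounds in HEPES pH 7.0 buffer with CaCl2 and Triton X-100. Percent inhibition was fitted to a 4-parameter Hill curve.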

[19] = system: Zika virus NS2B-NS3 protease (linked construct); test: Confirmatory screen NINDS AMC qHTS for Zika virus inhibitors (AID 1347152);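 further: AMC fluorescence gain from cleaved Bz-Nle-KRR-AMC substrate over 15 min; top concentration of the series differs between compounds; 0% = no-inhibitor control and -100% = no-enzyme control; nearly all actives have a fitted effect of over 70% in size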
Procedure, shortened: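 Concentration-response confirmation used the NINDS linked protease (NS2B hydrophilic domain joined to NS3 protease domain), 1 nM, with a 15-min compound preincubation. Substrate, Nle-KRR-AMC at 10 microM, was read by UV fluorescence before and after 15 min.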

[20] = system: Zika virus NS2B-NS3 protease (unlinked complex); test: Confirmatory screen GU AMC qHTS for Zika virus inhibitors (AID 1347153);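 further: percent inhibition with 0% = no inhibitor control and 100% = no enzyme control; nearly all actives have a fitted effect of over 70% in size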
Procedure, shortened: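 Unlinked NS2B-NS3 complex (25 nM) in 10 mM Tris-HCl pH 8.0, 0.01% Tween 20 preincubated 15 min with compound, then 10 microM Bz-Nle-KRR-AMC (Km 18.3 µM). Fluorescence change over 15 min, normalized, Hill-fitted.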

[21] = Confirmatory screen NINDS Rhodamine qHTS for Zika virus inhibitors (AID 1347161);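 further: purified Zika NS2B-NS3 protease with linked NS2B cofactor domain and Rhodamine110 peptide substrate; plate controls were no-inhibitor control for no effect and no-enzyme control for full effect; nearly all actives have a fitted effect of over 60% in size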
Procedure, shortened: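 Purified NS2B-NS3 protease with the NS2B hydrophilic domain joined by a flexible linker (25 nM) in 10 mM Tris-HCl pH 8.0, 0.01% Tween 20, preincubated 15 min at RT with compound; Rhodamine110 peptide substrate 1.5 µM; fluorescence change over 15 min; 4-parameter Hill fit.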

[22] = Vero cells viability qHTS for Zika virus inhibitors (AID 1347167); further: on the % scale 0 is the no-effect control and ±100 the full control effect
Procedure, shortened: (§1)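 Cells seeded at 2.5 x 10^5 cells/mL in DMEM with 4% FBS and attached overnight at 37 degrees C, then exposed to compound for 24 to 48 hours. Viability read as ATP content by CellTiter Glo luminescence.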

[23] = HepG2 cells viability qHTS for Zika virus inhibitors (AID 1347168); further: on the % scale 0 is the no-effect control and ±100 the full control effect
Procedure, shortened: as §1

[24] = Tertiary RLuc qRT-PCR qHTS assay for Zika virus inhibitors (AID 1347169); further: top concentration of the series differs between compounds; on the % scale 0 is the no-effect control and ±100 the full control effect; nearly all actives have a fitted effect of over 55% in size
Procedure, shortened: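 Inhibition of ZIKV-RLuc replication in Vero cells, read as Renilla luminescence 1-1.5 hrs after live-cell substrate addition, following 48-72 hrs infection at MOI 1-2 in presence of compound.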

[25] = Primary qHTS for small molecule stabilizers of the endoplasmic reticulum resident proteome: Secreted ER Calcium Modulated Protein (SERCaMP) assay (AID 1508630); further: on the % scale 0 is the no-effect control and ±100 the full control effect
Procedure, shortened: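 GLuc-SERCaMP-expressing SH-SY5Y cells, pretreated 16 h with compound, are challenged with thapsigargin to empty ER calcium stores; after 4 h, coelenterazine is added directly to the medium and luminescence is imaged.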

CN(C(=O)Cc1ccc(Cl)c(Cl)c1)[C@@H](CN1CCCC1)c1cccc(OCC(=O)O)c1
inactive: outcome [1] | Potency [2] | activity change, negative = inhibition [3] 9.54% | outcome [4] | Potency [5] > 46 µM | outcome [6] | Potency [7] | outcome [8] | Potency [9] | Potency [10] | Potency [11] | outcome [12] | outcome [13] | outcome [14] | outcome [15] | outcome [16] | Potency [17] | Potency [18] | Potency [19] | Potency [20] | Potency [21] | Potency [22] | Potency [23] | Potency [24] | Potency [25]
